Results on seven compounds are retold here after PubChem BioAssay (NCATS).

Records with an inconclusive call do not appear. Entries that show only a call come without a potency. The source made the active and inactive calls. The call rests on the fitted dose curve; in most records, active means well fitted inhibition curve with a large enough effect; inconclusive means small, poorly fitted or top-dose-only effect; inactive means flat fitted curve, though single readings scatter.

The target of this assay is Calcium and integrin-binding protein 1 (Homo sapiens) (UniProt Q99828). Put plainly: Primary qHTS for Identification of Calcium Integrin Binding Protein 1 (CIB1) Competitor (AID 1508620).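 Further: GST tagged CIB1 binding a fluorescein labelled alphaIIb integrin peptide tracer; top concentration of the series differs between compounds.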 As to conditions: CIB1-GST / FITC-alphaIIb peptide fluorescence polarization; series mostly up to 114 µM. Summed up: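 Fluorescence polarization competition: CIB1-GST (1 uM final) preincubated with compound 15 min at room temperature, then FITC-labeled alphaIIb peptide (100 nM final) added for another 15 min. Polarization read at Ex 480/Em 540.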
Chain of Calcium and integrin-binding protein 1 (Homo sapiens) (Q99828 whole entry, looked up): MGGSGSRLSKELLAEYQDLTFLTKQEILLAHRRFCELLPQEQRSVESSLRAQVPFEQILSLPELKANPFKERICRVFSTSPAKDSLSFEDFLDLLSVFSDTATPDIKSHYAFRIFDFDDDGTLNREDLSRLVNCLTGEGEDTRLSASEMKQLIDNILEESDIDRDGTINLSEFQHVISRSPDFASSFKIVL
Turning to `c1nc(N2CCOCC2)c2cc(-c3ccc4c(c3)OCO4)ccc2n1`, the Potency result was “inactive”. Under `N#Cc1nc(Nc2cc(F)cc(F)c2)nc(NC2CCCC2)n1` stands “inactive”; under `O=S(=O)(c1ccc2c(c1)OCCO2)N1CCN(S(=O)(=O)c2cccc[n+]2[O-])CC1`, “inactive”; under `CN1CCN(c2nn3c(=O)c4ccccc4nc3s2)CC1`, “inactive”. On to `Cc1cc(-c2nnc3n2CCCCC3)c(C)n1-c1ccc(Br)cc1`, for which the Potency result was “inactive”. Then `Cc1cn([C@H]2C[C@H](N[S+](=O)([O-])Cc3ccccc3)[C@@H](CO)O2)c(=O)[nH]c1=O`, with “inactive”; and `Cc1ccc(NCc2ccc(O)c3ncccc23)c(F)c1`, with “inactive”.
